Test results published in PubChem BioAssay (Tox21).
“And” between values parts separate entries of the source, which are not always exact repeats. Equal entries are not always repeated. Inconclusive results are not listed. A call without a number means that no potency is given here. The source holds several records for some structures; these can differ, active in one and inactive in another. The source made the active and inactive calls. Unless noted, calls come from the whole dose curve.

Tests used:
[1] = Nuclear factor erythroid 2-related factor 2/antioxidant responsive element (Nrf2/ARE) small molecule agonists: qHTS cell viability counter screen in human keratinocytes (AID 1919968; active = well fitted curve in the direction sought with a large enough effect in the repeat runs; an effect the other way counts as inactive or inconclusive; note: nearly all actives have a fitted effect of over 55% in size; note: potency is the fitted concentration of half-maximal effect)
Summary of the method: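 Parallel cytotoxicity read: KeratinoSens HaCaT cells, compound treatment 23 h, viability by CellTiter-Fluor fluorescence 1 h post-reagent.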

[2] = Nuclear factor erythroid 2-related factor 2/antioxidant responsive element (Nrf2/ARE) small molecule agonists: luciferase reporter gene qHTS assay in human keratinocytes (AID 1919969); note: nearly all actives have a fitted effect of over 35% in size; note: potency is the fitted concentration of half-maximal effect
[3] = biological target: Gonadotropin-releasing hormone receptor (Homo sapiens) (UniProt P30968); experiment: Human gonadotropin-releasing hormone receptor (GnRHR) small molecule agonists, calcium flux assay in GnRHR-HEK293 cells (AID 1920063); note: nearly all actives have a fitted effect of over 35% in size
Summary of the method: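 Calcium flux, agonist mode, human GnRHR stably integrated in HEK293; dye 1 h at 37 C before compound; Ex/Em=480/540 kinetic read, 3 min; 15 concentrations, triplicate.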

[4] = biological target: KiSS-1 receptor (Homo sapiens) (UniProt Q969F8); experiment: Human kisspeptin (KISS1R) small molecule agonists, calcium flux assay in KISS1R-HEK293 cells (AID 1920064; active = well fitted curve in the direction sought with a large enough effect in the repeat runs; an effect the other way counts as inactive or inconclusive)
Summary of the method: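 Triplicate 15-concentration series were applied to dye-loaded human KISS1R HEK293 cells, and agonist-evoked calcium fluorescence was captured for 3 min.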

[5] = G protein-coupled receptor (GPCR) small molecule agonists, calcium flux assay: HEK293 wild type cell line counter screen (AID 1920065)
Summary of the method: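 Non-specific calcium responders were flagged by adding DMSO-dissolved compounds to dye-loaded cells and reading 480/540 nm fluorescence each second for 3 min; ATP served as positive control.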

[6] = p53 small molecule agonists, cell-based qHTS assay with human liver microsomes (AID 1963577)
Summary of the method: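 Fluorescence of the beta-lactamase reporter in p53RE-bla cells, detected with LiveBLAzer substrate (2 h, room temperature, dark), served as the read-out after 16 h compound exposure at 37 C with human liver microsomes and NADPH, each 0.5 mg/mL final.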

[7] = p53 small molecule agonists, cell-based qHTS assay with rat liver microsomes (AID 1963578)
Summary of the method: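 Cells carrying a p53 response element–beta-lactamase reporter were plated and rested 5 h, then dosed with compound in DMSO plus rat liver microsomes and NADPH, each at 0.5 mg/mL final. After 16 h at 37 C, LiveBLAzer substrate was added for 2 h.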

[8] = p53 small molecule agonists, cell-based qHTS assay with human liver microsomes: qHTS cell viability counter screen (AID 1963579); note: nearly all actives have a fitted effect of over 45% in size
Summary of the method: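 Cytotoxicity counter screen: p53RE-bla, 4,000 cells/well; 5 h settle, 37 C/5% CO2; cpd + HLM 0.5 mg/mL + NADPH 0.5 mg/mL (final); 16 h, 37 C; CellTiter-Glo, 30 min RT, luminescence.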

[9] = p53 small molecule agonists, cell-based qHTS assay with rat liver microsomes: qHTS cell viability counter screen (AID 1963580); note: nearly all actives have a fitted effect of over 45% in size
Summary of the method: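 Cytotoxicity counter screen: intracellular ATP measured by CellTiter-Glo luminescence in the same wells as the beta-lactamase reporter read, on HCT-116 p53RE-bla cells exposed 16 h at 37 C to compounds with rat liver microsomes and NADPH, each 0.5 mg/mL final.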

[10] = p53 small molecule agonists, cell-based qHTS assay: qHTS cell viability counter screen (AID 1963581); note: nearly all actives have a fitted effect of over 45% in size
Summary of the method: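 Multiplexed with the reporter read, a CellTiter-Glo step (30 min, room temperature) gauges ATP-based viability of HCT-116 p53RE-bla cells after 16 h compound incubation at 37 C.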

[11] = p53 small molecule agonists, cell-based qHTS assay (AID 1963582; active = well fitted activation curve with a large enough effect in the signal ratio in the repeat runs, not every such curve was filed as active; the % refers to the signal ratio)
Summary of the method: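 Beta-lactamase reporter cells (p53RE-bla) treated with compounds for 16 h at 37 C; FRET substrate, 2 h, room temperature; fluorescence intensity.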

[12] = biological target: 5-hydroxytryptamine receptor 2A (Homo sapiens) (UniProt P28223); experiment: 5-hydroxytryptamine receptor 2A (HTR2A) small molecule antagonists, cell-based qHTS assay (AID 1963586); note: nearly all actives have a fitted effect of over 45% in size
Summary of the method: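 CHO cells stably expressing human HTR2A were plated for 18 h at 37 C, then loaded with calcium dye for 1 h. Compounds were preincubated 5 min at room temperature before DOI (4 nM solution) was added. Kinetic fluorescence was read for 3 min.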

[13] = biological target: 5-hydroxytryptamine receptor 2A (Homo sapiens) (UniProt P28223); experiment: 5-hydroxytryptamine receptor 2A (HTR2A) small molecule agonists, cell-based qHTS assay (AID 1963587); note: nearly all actives have a fitted effect of over 30% in size
Summary of the method: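 CHO cells stably expressing human HTR2A, plated 18 h, loaded with calcium dye 1 h at 37 C. Agonist mode: compounds added and intracellular calcium fluorescence recorded kinetically for 2 min at 1 sec intervals.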

[14] = biological target: Muscarinic acetylcholine receptor M1 (Homo sapiens) (UniProt P11229); experiment: Cholinergic receptor muscarinic 1 (CHRM1) small molecule antagonists, cell-based qHTS assay (AID 1963588); note: nearly all actives have a fitted effect of over 40% in size
Summary of the method: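 Compounds were tested at 15 concentrations in three independent runs. Dye-loaded CHRM1-CHO cells were exposed 5 min at room temperature before stimulation by acetylcholine added at 50nM. Intracellular calcium was read kinetically on FDSS for 3 min.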

[15] = biological target: Muscarinic acetylcholine receptor M1 (Homo sapiens) (UniProt P11229); experiment: Cholinergic receptor muscarinic 1 (CHRM1) small molecule agonists, cell-based qHTS assay (AID 1963589); note: nearly all actives have a fitted effect of over 35% in size
Summary of the method: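 qHTS, 15-point titration, 3 independent runs: compounds pin-transferred onto dye-loaded CHRM1-CHO cells (human M1), calcium fluorescence followed every second to detect agonism.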

[16] = cAMP Responsive Elements (CRE) small molecule agonists, cell-based qHTS assay (AID 1963590)
Summary of the method: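 Quantitative HTS for CRE agonists: HEK 293T CRE-bla cells, overnight plating, 3 h compound incubation at 37 C/5% CO2, then 2 h room-temperature LiveBLAzer B/G FRET substrate loading.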

[17] = cAMP Responsive Elements (CRE) small molecule antagonists, cell-based qHTS assay (AID 1963591; active = well fitted inhibition curve with a large enough effect in the signal ratio in the repeat runs, not every such curve was filed as active; the % refers to the signal ratio)
Summary of the method: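 Fluorescence intensity from cleaved LiveBLAzer B/G substrate (2 h, room temperature) quantified CRE-bla activity in HEK 293T cells exposed 3 h to compound with 0.25 uM final NKH477.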

[18] = biological target: Beta-2 adrenergic receptor (Homo sapiens) (UniProt P07550); experiment: Adrenergic beta2 receptor (ADRB2) small molecule antagonists, cell-based qHTS assay (AID 1963592); note: series mostly up to about 92 µM; nearly all actives have a fitted effect of over 50% in size
Summary of the method: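 Assay format: CHO-ADRB2 cells, 18-20hr seeding at 37C/5% CO2, then compound plus 1nM isoproterenol agonist mix for 0.5hr RT. Homogeneous time-resolved fluorescence cAMP detection after 1hr, expressed as 665/615 nm ratio.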

[19] = biological target: Beta-2 adrenergic receptor (Homo sapiens) (UniProt P07550); experiment: Adrenergic beta2 receptor (ADRB2) small molecule agonists, cell-based qHTS assay (AID 1963593);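 note: CHO cells stably overexpressing human ADRB2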
Summary of the method: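 CHO cells stably over-expressing ADRB2 were plated overnight at 37C, then dosed with compounds plus a stimulation mix containing 100uM IBMX and 25uM Ro-20-1724 for 0.5hr at room temperature. cAMP was measured by HTRF competition, 1hr.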

[20] = biological target: D(2) dopamine receptor (Homo sapiens) (UniProt P14416); experiment: Dopamine D2 receptor (DRD2) small molecule agonists, cell-based qHTS assay (AID 1963594); note: nearly all actives have a fitted effect of over 35% in size
Summary of the method: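 HEK293 cells stably expressing human DRD2, pre-treated with PDE inhibitor Ro20-1724 (0.1 mM final) and compound 10 min at room temperature, then stimulated with NKH477 (200nM […]) for 30 min. cAMP read by HTRF (665/620 nm).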

Sequence of Beta-2 adrenergic receptor (Homo sapiens) (P07550 whole entry, looked up): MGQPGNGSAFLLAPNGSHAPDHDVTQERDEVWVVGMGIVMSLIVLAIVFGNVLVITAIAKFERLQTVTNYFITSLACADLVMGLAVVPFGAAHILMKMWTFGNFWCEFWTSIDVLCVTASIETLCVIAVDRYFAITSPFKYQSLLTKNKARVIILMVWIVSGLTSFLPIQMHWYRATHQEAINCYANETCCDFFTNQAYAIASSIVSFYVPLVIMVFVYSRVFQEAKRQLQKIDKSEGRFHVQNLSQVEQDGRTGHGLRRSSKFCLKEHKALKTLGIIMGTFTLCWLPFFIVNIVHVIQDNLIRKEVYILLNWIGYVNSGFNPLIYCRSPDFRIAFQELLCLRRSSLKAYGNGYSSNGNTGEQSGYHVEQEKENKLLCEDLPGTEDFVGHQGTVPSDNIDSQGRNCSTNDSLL
Sequence of Gonadotropin-releasing hormone receptor (Homo sapiens) (P30968 whole entry, looked up): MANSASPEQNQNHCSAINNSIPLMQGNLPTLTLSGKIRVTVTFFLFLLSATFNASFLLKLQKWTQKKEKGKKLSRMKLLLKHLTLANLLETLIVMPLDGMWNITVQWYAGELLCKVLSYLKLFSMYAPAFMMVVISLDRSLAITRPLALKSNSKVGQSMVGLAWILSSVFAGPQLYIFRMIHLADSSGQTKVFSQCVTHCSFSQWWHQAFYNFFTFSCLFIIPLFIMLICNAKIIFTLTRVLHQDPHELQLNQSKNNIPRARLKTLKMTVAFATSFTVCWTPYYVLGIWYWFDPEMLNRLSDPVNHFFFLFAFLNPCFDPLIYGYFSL
Sequence of 5-hydroxytryptamine receptor 2A (Homo sapiens) (P28223 whole entry, looked up): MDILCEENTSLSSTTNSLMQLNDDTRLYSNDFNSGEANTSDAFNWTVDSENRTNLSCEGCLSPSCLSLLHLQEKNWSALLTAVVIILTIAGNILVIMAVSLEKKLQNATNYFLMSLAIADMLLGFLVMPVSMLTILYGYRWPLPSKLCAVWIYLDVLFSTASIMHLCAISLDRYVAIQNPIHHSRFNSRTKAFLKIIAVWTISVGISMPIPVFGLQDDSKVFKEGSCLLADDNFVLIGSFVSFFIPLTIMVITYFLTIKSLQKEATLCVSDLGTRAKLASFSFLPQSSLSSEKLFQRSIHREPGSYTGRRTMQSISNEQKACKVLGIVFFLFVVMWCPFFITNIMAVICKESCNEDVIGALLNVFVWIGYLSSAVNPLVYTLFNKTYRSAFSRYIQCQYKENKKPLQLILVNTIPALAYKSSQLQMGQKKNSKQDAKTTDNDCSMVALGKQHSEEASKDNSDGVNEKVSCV
Sequence of KiSS-1 receptor (Homo sapiens) (Q969F8 whole entry, looked up): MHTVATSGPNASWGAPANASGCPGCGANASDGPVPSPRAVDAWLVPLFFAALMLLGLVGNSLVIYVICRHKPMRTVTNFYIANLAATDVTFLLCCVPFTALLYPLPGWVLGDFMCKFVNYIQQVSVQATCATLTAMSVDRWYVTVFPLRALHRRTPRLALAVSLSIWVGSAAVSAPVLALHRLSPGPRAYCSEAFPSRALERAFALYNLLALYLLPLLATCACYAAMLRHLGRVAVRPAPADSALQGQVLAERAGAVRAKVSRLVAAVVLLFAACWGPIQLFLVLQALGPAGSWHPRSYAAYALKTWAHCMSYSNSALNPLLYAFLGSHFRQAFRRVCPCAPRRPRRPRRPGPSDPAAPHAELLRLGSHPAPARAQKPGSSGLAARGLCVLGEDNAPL
Sequence of Muscarinic acetylcholine receptor M1 (Homo sapiens) (P11229 whole entry, looked up): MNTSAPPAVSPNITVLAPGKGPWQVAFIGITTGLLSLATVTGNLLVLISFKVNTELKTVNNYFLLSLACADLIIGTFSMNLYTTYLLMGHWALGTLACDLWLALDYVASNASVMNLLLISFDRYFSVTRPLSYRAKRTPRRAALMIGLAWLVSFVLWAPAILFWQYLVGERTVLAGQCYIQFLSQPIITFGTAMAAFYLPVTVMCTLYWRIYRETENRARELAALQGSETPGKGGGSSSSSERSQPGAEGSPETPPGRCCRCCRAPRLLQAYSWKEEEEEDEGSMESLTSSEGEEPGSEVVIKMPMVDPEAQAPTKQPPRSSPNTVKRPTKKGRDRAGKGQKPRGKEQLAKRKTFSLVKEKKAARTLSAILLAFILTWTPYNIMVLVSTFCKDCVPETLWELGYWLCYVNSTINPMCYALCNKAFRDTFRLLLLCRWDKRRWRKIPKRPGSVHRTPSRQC
Sequence of D(2) dopamine receptor (Homo sapiens) (P14416 whole entry, looked up): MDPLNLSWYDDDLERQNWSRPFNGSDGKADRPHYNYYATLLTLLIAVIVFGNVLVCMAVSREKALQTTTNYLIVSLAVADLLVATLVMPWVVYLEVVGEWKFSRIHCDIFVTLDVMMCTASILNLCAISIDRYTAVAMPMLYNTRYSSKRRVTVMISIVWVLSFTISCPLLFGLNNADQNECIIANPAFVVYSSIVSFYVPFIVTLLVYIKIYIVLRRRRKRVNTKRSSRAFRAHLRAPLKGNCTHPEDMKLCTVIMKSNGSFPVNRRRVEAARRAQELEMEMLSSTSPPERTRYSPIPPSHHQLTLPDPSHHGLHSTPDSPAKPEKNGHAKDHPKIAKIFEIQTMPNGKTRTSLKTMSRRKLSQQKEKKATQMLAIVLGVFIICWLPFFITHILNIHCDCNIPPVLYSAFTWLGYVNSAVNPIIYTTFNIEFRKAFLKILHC

Row | Compound | Potency [1] | Potency [2] | Potency [3] | Potency [4] | Potency [5] | Potency [6] | Potency [7] | Potency [8] | Potency [9] | Potency [10] | Potency [11] | Potency [12] | Potency [13] | Potency [14] | Potency [15] | Potency [16] | Potency [17] | Potency [18] | Potency [19] | Potency [20]
1 | Cc1ccccc1C(=O)N1CC/C(=N\OS(=O)(=O)O)c2ccc(Cl)cc21 | inactive | inactive | inactive | inactive | inactive | inactive | inactive | inactive | inactive | inactive | inactive | inactive | inactive | inactive | inactive | inactive | inactive | inactive | inactive | inactive
2 | NS(=O)(=O)c1cc2c(cc1Cl)NC(CC1CCCC1)NS2(=O)=O (centres undefined) | inactive | inactive | inactive | inactive | inactive | inactive | inactive | inactive | inactive | inactive | inactive | inactive | inactive | inactive | inactive | inactive | inactive | inactive | inactive | inactive
3 | CCCCCCCCCCCCCCCC(=O)NCCO | inactive | inactive | inactive | inactive | inactive | inactive | inactive | inactive | inactive | inactive | inactive | inactive | inactive | inactive | inactive | inactive | inactive | inactive | inactive | 
4 | COc1ccc2cc3[n+](cc2c1OC)CCc1cc2c(cc1-3)OCO2 | 4.22 µM (active) | inactive | inactive | inactive | inactive | inactive | inactive | inactive | inactive | inactive |  |  |  |  |  |  |  |  |  | 
5 | Cc1ccc(NC(=O)N(C)C)cc1NC(=O)N(C)C | inactive | inactive | inactive | inactive | inactive | inactive | inactive | inactive | inactive | inactive | inactive | inactive | inactive | inactive | inactive | inactive | inactive | inactive | inactive | inactive
6 | COc1ccc(N)c(OC)c1 | inactive | inactive and 68.6 µM (active) | inactive | inactive | inactive | inactive | inactive | inactive | inactive | inactive | inactive | inactive | inactive | inactive | inactive | inactive | inactive | inactive | inactive | inactive
7 | CCCCCCC(C)(C)C(=O)O | inactive | inactive | inactive | inactive | inactive | inactive | inactive | inactive | inactive | inactive | inactive | inactive | inactive | inactive | inactive | inactive | inactive | inactive | inactive | inactive
8 | Cc1[nH]cnc1-c1ccc(Cl)cc1 | inactive | inactive | inactive | inactive | inactive | inactive | inactive | inactive | inactive | inactive | inactive | inactive | inactive | inactive | inactive | inactive | inactive | inactive | inactive | inactive
